Screening data as filed in PubChem BioAssay.
CYP2C9 activ: CYP2C9 (human) activation; recombinant CYP2C9, luciferin-H conversion, luminescence; hits give high values; factor 1 = untreated enzyme, 0 = blocked; activation factor at 5 µM; 96,000 tested, 1.4% active;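 active = activation factor of 2 or more for CYP2C9 at a 5 µM dose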
Target sequence (P11712 whole entry, looked up): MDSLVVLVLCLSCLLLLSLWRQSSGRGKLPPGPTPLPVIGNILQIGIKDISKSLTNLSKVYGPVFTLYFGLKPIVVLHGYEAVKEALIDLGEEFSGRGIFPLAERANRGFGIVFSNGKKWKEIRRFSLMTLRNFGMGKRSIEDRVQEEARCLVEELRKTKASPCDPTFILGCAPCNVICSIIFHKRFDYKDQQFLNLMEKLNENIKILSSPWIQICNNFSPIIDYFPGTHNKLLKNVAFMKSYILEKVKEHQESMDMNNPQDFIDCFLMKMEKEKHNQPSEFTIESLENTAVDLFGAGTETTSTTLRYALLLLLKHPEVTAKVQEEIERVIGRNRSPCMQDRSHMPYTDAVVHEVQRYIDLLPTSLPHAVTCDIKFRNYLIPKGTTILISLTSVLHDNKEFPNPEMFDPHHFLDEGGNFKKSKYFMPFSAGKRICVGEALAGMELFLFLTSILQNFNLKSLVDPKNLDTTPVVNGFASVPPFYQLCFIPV
PostGolgi ctrl: inhibits growth of the yeast control strain. efflux-deficient yeast background strain, growth absorbance A615, 16 h. inhibition, % at 10 µM. 98,000 tested, 5% active
CYP2C19 inh: blocks human cytochrome P450 2C19; CYP2C19 Supersomes, luciferin-H EGE luminescence, 30 min; inhibition, % at 5 µM; 96,000 tested, 21% active; AID 778;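 active = CYP2C19 inhibition above a set limit at 5 µM in the primary screen, cut at about 50% in these data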
PostGolgi yeast: growth inhibition of a yeast mutant, post-Golgi transport screen; inhibition, % at 10 µM; AID 739; post-Golgi transport phenotypic cell assay; 98,000 tested, 0.9% active;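 note: yeast cells grown in 1536-well plates; yeast grown about 18 h at 30C before absorbance read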
CYP2C9 inhib: blocks human cytochrome P450 2C9 | P11712 | CYP2C9 Supersomes, luciferin-H conversion, luminescence | inhibition, % at 5 µM | 96,000 tested, 20% active;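 active = blocking of liver enzyme CYP2C9 beyond about 50% at 5 µM, limit read from the data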
CYP2C19 act: increases human CYP2C19 enzyme activity. AID 1025. activation factor at 5 µM. P33261. 96,000 tested, under 10 active. recombinant CYP2C19, luciferin-H EGE luminescence; hits give high values; 0 = fully inhibited enzyme, 1 = untreated enzyme;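 active = activation factor of at least 2 at 5 µM in the primary screen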
Hits are given with their value; – = inactive; · = not tested or not shown. An excerpt weighted towards active compounds, which were near 32% of everything screened. Cut-off read from the data, not from the text of the source, unless noted: active = inhibition above about 30%; inactive = the rest.

SMILES | CYP2C9 activ | PostGolgi ctrl | CYP2C19 inh | PostGolgi yeast | CYP2C9 inhib | CYP2C19 act
Cc1ccc2c(c1)[nH]c1c(=O)n(CCC3=CCCCC3)cnc12 | – | – | 55 | – | – | –
Cn1c2ccccc2c2c(C(=O)O)cn(C3CCCC3)c(=O)c21 | – | – | – | – | – | –
COC(=O)CCCNC(=O)OCc1ccc([N+](=O)[O-])cc1 | – | – | – | – | – | –
O=C1c2ccccc2NC2CCCCC12 (configuration not stated) | 5.1 | – | – | – | – | –
O=C(/C=C/c1cccc([N+](=O)[O-])c1)NCc1cccnc1 | – | – | – | – | – | –
S=C(c1ccc(N2CCCC2)cc1)N1CCCCC1 | – | – | – | – | – | –
O=C(NCc1ccc(F)cc1)C1CC(=O)N(CCc2ccccc2)C1 (configuration not stated) | – | – | – | – | – | –
CCc1nc(N2CCOCC2)c(C#N)c2c1COC(C)(C)C2 | – | – | 60 | – | – | –
Cc1cc(=S)[nH]c2ccccc12 | – | – | – | – | – | –
COc1ccc(-n2c(Cc3cccn3C)nnc2SCC(=O)Nc2ccc(Cl)cc2)cc1 | – | – | – | – | 85 | –
CN(C(=O)COC(=O)c1ccc(Cl)cc1N)C1CCS(=O)(=O)C1 (configuration not stated) | – | – | – | – | – | –
COc1ccc(OC)c(/C=N/NC(=O)c2csc3ccccc23)c1 | – | – | – | – | – | –
CC(CCc1ccccc1)NC(=O)C(Cc1ccccc1)NS(=O)(=O)c1cccs1 (configuration not stated) | – | – | 76 | – | 79 | –
CCCS(=O)(=O)N1CCCC(C(=O)NCCc2ccc(Cl)cc2)C1 (configuration not stated) | – | – | – | – | 55.5 | –
CC(C)OCCCNC(=O)c1cccs1 | – | 32 | – | – | – | –
COc1cc(C(=O)NCc2cccc3ccccc23)cc(Cl)c1OC | – | 39 | 62 | – | – | –
CCN(CC)CCOC(=O)c1ccc(NC(=O)CCNC(=O)Cn2ccc3ccccc3c2=O)cc1 | – | – | – | – | – | –
COc1ccc(/C=C2/SC(=O)N(NS(=O)(=O)c3ccccc3)C2=S)cc1OC | – | – | – | – | 70.5 | –
CC(C)[C@H](NS(=O)(=O)c1ccccc1)C(=O)OCn1nnc2ccccc2c1=O | – | – | – | – | – | –
CC1CCCN(S(=O)(=O)c2ccc(NC(=O)CCN3C(=O)c4ccccc4C3=O)cc2)C1 (configuration not stated) | – | – | – | 42 | – | –
Cc1cc(NC(=O)c2ccc(F)cc2F)n(-c2nc3ccccc3[nH]2)n1 | – | – | – | – | – | –
CCOc1ccccc1-c1nnc(SCC(=O)NC2CC3CCC2C3)n1CC (configuration not stated) | – | – | 77 | – | – | –
CCOC(=O)COc1c(OC)cc(Cl)cc1C1NC(=O)NC(C)=C1C(C)=O (configuration not stated) | – | – | 64.9 | – | 70.0 | –
O=C1c2ccccc2C(=O)N1OCc1cccc(Cl)c1 | – | – | 76 | – | – | –
Cn1cccc1Cc1nnc(SCC(=O)Nc2ccc(Cl)cc2)n1-c1ccc(F)cc1 | – | – | 54 | – | 58 | –
SMILES | CYP2C9 activ | PostGolgi ctrl | CYP2C19 inh | PostGolgi yeast | CYP2C9 inhib | CYP2C19 act
CCOc1ccc(NC(=O)CSc2nnc(-c3ccncc3)n2CC2CCCO2)cc1 (configuration not stated) | – | – | – | – | – | –
CN1CCN(Cc2ccc(-c3ccc(Cl)cc3)o2)CC1 | – | – | 57 | – | – | –
CCC(=O)Nc1ccc(NC(=O)c2ccco2)c(OC)c1 | – | – | – | – | – | –
CC(Sc1nnc2c(n1)C1(C)CCC2C1(C)C)C(=O)Nc1ccccc1 (configuration not stated) | – | – | – | – | – | –
COc1cccc(NC(=O)Cn2c(SCC(=O)N3CCOCC3)nc3ccccc32)c1 | – | – | 71.2 | – | 80.0 | –
CC(=O)N1CCN(Cc2ccc(Br)s2)CC1 | – | – | – | – | – | –
COc1ccc(CCC(=O)N2CCN(S(=O)(=O)c3ccc4ccccc4c3)CC2)cc1 | – | 37 | – | – | – | –
Cc1ccc(C)c(SCC(=O)NCc2ccco2)c1 | – | – | – | – | – | –
Clc1ccc(-c2nc3cnccn3c2Nc2ccc3c(c2)OCO3)cc1 | – | 38 | 87 | – | 82 | –
Cc1cccc(C)c1NC(=O)Cn1c(=O)n(CCC(=O)NCc2ccco2)c(=O)c2sccc21 | – | – | – | – | – | –
CCNC(=O)Nc1cc2nc(C)n(Cc3ccc(Br)cc3)c2nc1C | – | – | 80 | – | – | –
CCc1c(O)nc(SCC(=O)Nc2ccccc2OC)[nH]c1=O | – | – | – | – | – | –
CCn1cc(Br)c(C(=O)Nc2ccc(OC)cc2)n1 | – | – | 74 | – | – | –
O=C(CCCNS(=O)(=O)c1cccs1)N1CCN(c2cccc(Cl)c2)CC1 | – | – | – | – | – | –
CC(=O)Nc1ccccc1Sc1ccccc1 | – | – | 79 | – | – | –
COc1cc(C(=O)NCC(=O)n2nc(C)cc2C)cc(OC)c1OC | – | – | – | – | – | –
COc1cccc(-c2nc(-c3ccccn3)no2)c1OC | – | – | 90 | – | – | –
CCOC(=O)c1[nH]c2c(c1C)C(=O)CC(c1ccc(OCC)c(OC)c1)C2 (configuration not stated) | – | – | 76 | – | 90 | –
O=C1CCC(C(=O)OCc2c(Cl)cccc2Cl)N1 (configuration not stated) | – | – | – | – | – | –
CCn1c(SCC(N)=O)nc2c1c(=O)n(C)c(=O)n2C | – | – | – | – | – | –
Cn1c(=O)c2c(ncn2CC(=O)Nc2cc(Cl)c(Cl)cc2Cl)n(C)c1=O | – | · | – | · | – | –
CC(Sc1nc(N2CCCCC2)c2c(c1C#N)CCCC2)C(=O)O (configuration not stated) | – | – | – | – | 89.9 | –
O=C(NC1CCCC1)C1c2ccccc2C(=O)N1C1CCCCC1 (configuration not stated) | – | – | – | – | – | –
CCOC(=O)C1CCCN(C(=O)C2CCCN(S(=O)(=O)c3ccc4c(c3)oc(=O)n4C)C2)C1 (configuration not stated) | – | – | – | – | 81 | –
CS(=O)(=O)N(Cc1ccc(Cl)cc1)c1ccc(C(=O)N2CCN(c3ccccc3)CC2)cc1 | – | – | 91 | – | 98 | –
CCC(C)(C(=O)NC1CCCCC1)N(C(=O)c1cnccn1)c1c(C)n(C)n(-c2ccccc2)c1=O (configuration not stated) | – | – | – | – | – | –
CC(=O)NCCOc1cccc2ccccc12 | – | – | 56 | – | – | –
COc1cc(NC(=O)c2cc(-c3cccc(O)c3)on2)cc(OC)c1OC | – | – | – | – | – | –
COc1ccc(Cl)cc1C(=O)Nn1c(C)nc2ccccc2c1=O | – | – | 57.0 | – | 52.3 | –
